# Hits are enriched below; roughly 7.9% of the tested compounds scored in any of these assays.
# SW480 rerep = DNA re-replication induction in SW480 cells. SW480 DNA re-replication, Hoechst DNA content imaging, 48 h. Potency, µM (top dose mostly 46.1 µM), without a hit: at the top dose re-replication activation, hits mostly activators. actives 1.8% (n = 340,000); note: % of control where 0% means no effect; nearly all actives have a fitted effect of over 55% in size
#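 Image-based DNA-content assay: after two days of treatment, nuclei were labelled with the DNA dye Hoechst and imaged, and hits were compounds raising the count of nuclei showing high fluorescence intensity.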
# KB-V1 MDR tox = kills drug-selected multidrug resistant KB-V1 cells; AID 1347076; actives 3.4% (n = 400,000); Potency, µM (series often up to 46.1 µM), actives largely listed as cytotoxic; KB-V1 MDR cells viability, CellTiter-Glo, 72 h; note: % is set by controls: 0 for no effect and ±100 for the full control effect; nearly all actives have a fitted effect of over 60% in size
#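 KB-V1 cells (P-gp-expressing MDR subline of KB-3-1) in phenol-red-free DMEM with 10% FBS were exposed to library compounds over a concentration series for 72 h at 37 degrees C. Viability read by CellTiter-Glo luminescence; concentration-effect curves fitted after normalization.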
# HT1080 IDH1KD tx = toxicity to HT-1080 IDH1 knockdown cells (counter line); Potency, µM (doses to about 46.1 µM), for the others: top-dose activity, negative = toxicity, usual class: cytotoxic; actives 2% (n = 360,000); HT-1080 IDH1 knockdown viability, ATP luminescence, 48 h;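 note: 0% = DMSO wells and -100% = cell-free medium wells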
#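 Cytotoxicity counter-line: IDH1KD HT-1080, 48 h, CellTiter-Glo. Curves classed by r2, magnitude and activity.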
# HT1080-NT tox = kills 2HG-producing HT-1080-NT fibrosarcoma cells; HT-1080-NT fibrosarcoma viability, CellTiter-Glo ATP luminescence, 48 h; Potency, µM (series often up to 46.1 µM), without a hit: at the top dose activity, negative = less viability, usual class: cytotoxic; actives 1.6% (n = 360,000);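 note: NT is the 2HG producing partner of a matched IDH1 knockdown line; 0% = DMSO-treated cells and -100% = media-only wells without cells; nearly all actives have a fitted effect of over 55% in size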
#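 Toxicity toward the 2HG-producing NT line was scored as %Activity, normalised to DMSO and no-cell wells, from CellTiter-Glo luminescence after 48 hours' treatment.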
# MCF10A rereplic = inducers of DNA re-replication in MCF 10A breast cells; MCF 10A DNA re-replication, Hoechst nuclear intensity, 48 h; Potency, µM (series often up to 46.1 µM), inactives show at the highest dose activity, positive = re-replication, hits mostly activators; actives 2.9% (n = 350,000); note: % of control where 0% means no effect; nearly all actives have a fitted effect of over 50% in size
# KB-3-1 cytotox = kills parental KB-3-1 adenocarcinoma cells; KB-3-1 viability, CellTiter-Glo ATP luminescence, 72 h; Potency, µM (titrated, usually from 46.1 µM), usual class: cytotoxic; actives 1.4% (n = 400,000); note: % is set by controls: 0 for no effect and ±100 for the full control effect; nearly all actives have a fitted effect of over 60% in size
#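 Using CellTiter-Glo luminescence, growth of non-resistant KB-3-1 adenocarcinoma cells is assessed 72 h after pin-tool compound addition at 37 °C. Normalized responses across the concentration series yield fitted curves.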
# * = called active by the depositor; i = inactive; ? = inconclusive; / = not tested or not shown; [ ] = another dose, or the depositor's remark. Calls come from the whole dose curve; as a rule, active = well fitted curve in the direction sought with a large enough effect; inconclusive = small, poorly fitted or top-dose-only effect, or another doubt; inactive = no such curve, though single readings can be large; an effect the other way counts as inactive or inconclusive. Potency is the fitted concentration of half-maximal effect.
SMILES,SW480 rerep,KB-V1 MDR tox,HT1080 IDH1KD tx,HT1080-NT tox,MCF10A rereplic,KB-3-1 cytotox
COc1ccc(-c2ccc3[nH]c4c(c3c2)CCN2C(=O)[C@@H]([C@H](C)O)[C@@H](N(C)C(=O)Nc3ccc(F)cc3)C[C@@H]42)cc1,/,16µM*,?,?,/,i
COc1ccc(/C=C2\CN(Cc3ccccc3)C/C(=C\c3ccc(OC)cc3)C2=O)cc1,/,?,23µM*,?,8.2µM*,?
CN(CCC1CCOCC1)C(=O)C1CCC(=O)N(CCc2ccccc2)C1 (stereo not given),2%,/,-1%,0%,-5%,/
Fc1ccc(Nc2ccnc(Nc3ccc(F)cc3)n2)cc1,2%,15µM*,?,?,?,i
O=C(CN1CCOCC1)Nc1nc(-c2ccc3c(c2)CCN3S(=O)(=O)c2ccccc2)cs1,-4%,?,-15%,-27%,?,i
CCCC(=O)Nc1nc2ccc(OC)cc2s1,-3%,i,0%,3%,9%,i
CCOC(=O)Cn1c(=O)oc2cc(S(=O)(=O)N3CCCC(C)C3)ccc21 (stereo not given),8%,i,7%,3%,7%,i
O=C1CCCN1CCCNc1ncccc1[N+](=O)[O-],23%,i,16%,13%,3%,?
COC(=O)c1cc(OC)c(OC)cc1NC(=O)Cc1ccccc1[N+](=O)[O-],-8%,2.3µM*,?,1%,-17%,i
COCc1cc(=O)[nH]c(/N=C(\N)Nc2cccc(C)c2)n1,6%,?,-1%,-4%,-184%[0.0737 µM],i
CCOc1ccccc1N(C)C(=O)c1cc2c(=O)n(CC)c3ccccc3c2s1,18µM*,i,-2%,-2%,3.7µM*,?
CCOC(=O)[C@H]1[C@H]2COc3ccc(OC)cc3[C@@H]2N2C(=O)c3cc(OC)ccc3NC(=O)[C@@]12C,6.5µM*,?,5%,7%,-5%,i
COC(=O)c1ccc(Cn2nnc3c(=O)[nH]c(C4CCN(S(=O)(=O)c5cc(C)ccc5C)CC4)nc32)cc1,3%,i,19%,3%,5%,i
COc1cc(C(=S)N2CCCC2)cc(OC)c1OC,-20%,i,0%,7%,3.7µM*,i
Cc1ccccc1NS(=O)(=O)c1ccc(C(=O)NCC(c2ccco2)N(C)C)cc1 (stereo not given),2%,15µM*,-10%,-5%,?,i
COC(=O)C1=CN(c2ccc(OC)cc2)C=C(C(=O)OC)C1c1cccc(F)c1,24%,i,13%,7%,1%,i
CN(C)C(=O)/C(C#N)=C\c1cc(Br)c(Sc2ccc(Cl)cc2)o1,2%,16µM*,5%,-18%,4%,i
N#CC1=C(SCC(=O)NC2CCCCC2)NC(=O)CC1c1ccco1 (stereo not given),22%,i,9%,5%,?,15µM*
COC(=O)[C@H](CCSC)NC(=O)NCCc1ccc(F)cc1,-11%,i,8%,4%,23%,i
Cc1cc(C)cc(NC(=O)CSc2nc3nc(C)cc(C)n3n2)c1,-1%,18µM*,1%,-2%,6%,i
O=C(OCC(=O)N1CCN(C(=O)COC(=O)c2ccc(O)cc2O)CC1)c1ccc(O)cc1O,-6%,i,7%,6%,1%,i
c1ccc(CN2CCN(Cc3nnc(-c4ccccc4)o3)CC2)cc1,-2%,i,6%,7%,0%,i
CCOC(=O)C1=CC[C@@H](c2cccc(C)c2)N(S(=O)(=O)c2ccc(C)cc2)[C@H]1C(=O)OCC,-14%,?,-18%,-12%,?,?
COc1cc(C(=O)NC(=S)NCc2ccncc2)cc(OC)c1OC,/,?,1%,-2%,/,i
CC(C)(C)c1ccc(C(=O)C[n+]2cc(Br)cc(Br)c2)cc1,/,i,/,/,/,i
SMILES,SW480 rerep,KB-V1 MDR tox,HT1080 IDH1KD tx,HT1080-NT tox,MCF10A rereplic,KB-3-1 cytotox
Cc1cc(C(=O)OCC(=O)N2CC(=O)Nc3ccccc32)c(C)n1-c1ccccc1,-69%,16µM*,7%,10%,7%,i
N#Cc1c(NC(=O)CSc2nc(N)cc(=O)[nH]2)sc2c1CCCCCC2,-4%,?,-5%,-8%,26%,?
CCn1c(CCNC(=O)c2ccc(Cl)c(Cl)c2)nnc1SCCOc1ccc(OC)cc1,-1%,5.8µM*,?,?,-1%,21µM*
O=C(Nc1ccc(Oc2ccccc2)cc1)C1CCCN(c2ncccn2)C1 (stereo not given),3%,5.8µM*,4%,0%,?,i
O=C(Nc1ccc([N+](=O)[O-])cc1Cl)c1cc(Br)ccc1O,/,1.8µM*,/,/,/,2.3µM*
CCOC(=O)c1c(NC(=O)COc2cc(C)ccc2C(C)C)sc2c1CCCC2,/,i,/,/,/,i
CCOc1cc(CNc2ncc(-c3ccc(OC)cc3)n2C)ccc1O,-9%,?,-5%,9%,-2%,i
NC(=S)N/N=C/c1ccc(/C=N/NC(N)=S)cc1,18µM*,i,1%,-12%,?,i
Cc1c(NC(=S)N/N=C/c2cc([N+](=O)[O-])ccc2O)c(=O)n(-c2ccccc2)n1C,30%,i,?,-25%,1%,i
Clc1cccc(CSc2nnc(-c3ccccn3)n2Cc2ccco2)c1,-6%,10µM*,-19%,-19%,?,?
CN(C)C(=O)C#Cc1ccccc1,-11%,i,25%,16%,-4%,i
Cc1ccc2nc(SCC(=O)c3cc(C)n(C)c3C)[nH]c2c1,-25%,i,1%,9%,21%,i
COc1ccc(S(=O)(=O)N2CCCCC2)cc1NC(=O)c1ccco1,-1%,i,-1%,-11%,0%,i
COc1ccc(C2C(C#N)=C(N)OC3=C2C(=O)CC(C)C3)c(OC)c1OC (stereo not given),-9%,i,6%,3%,5%,i
O=C(CSc1nc2ccccc2c(=O)n1NC(=O)Cc1ccccc1)NCc1ccccc1,1%,i,0%,8%,-3%,i
COc1ccc(S(=O)(=O)N2CCCCC2c2cc(C(=O)Nc3ccc(OC)cc3C)no2)cc1 (stereo not given),/,i,1%,-2%,/,18µM*
CS(=O)(=O)N(Cc1ccccc1)c1ccc(C(=O)N2CCOCC2)cc1,5%,i,15%,12%,-4%,i
O=C(NCC(=O)N1CC=C(c2ccccc2)CC1)c1ccco1,0%,i,-6%,6%,2%,i
Nc1nc2ncc(-c3ccsc3)c(N)n2n1,3.7µM*,i,12%,2%,8%,i

# Source: PubChem BioAssay (National Center for Advancing Translational Sciences (NCATS))
